Most compounds without a hit are left out; they make up all but 2.7% or so of the library.
HIV Env fusion: HIV envelope-mediated fusion inhibition | HeLa-JRFL Env/CEM21 cell fusion, luciferase | inhibition, % at 12.3 µM | hit rate 1.1% among 360,000 | AID 651610;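 active = mean replicate inhibition score of at least 50 and every replicate individually at or above 50; inconclusive = only one of the two criteria met; inactive = mean below 50 and not all replicates reaching 50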;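 also: 0% = plate neutral controls and 100% = maraviroc near 300 nM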
F508del corr: CFTR F508del correction in bronchial cells. CFBE cells, YFP halide quenching; stimulated with forskolin plus potentiator P3; % fluorescence drop versus neutral controls. activity (quench increase), % at 7.58 µM. hit rate 0.36% among 350,000;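 active = mean added fluorescence quench of at least 8% versus neutral control, with both replicates also reaching 8%; inconclusive = only one of the mean or replicate conditions met; inactive = mean below 8% and not both replicates reaching 8%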;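 also: cells transiently co-express mutant CFTR-F508del with the halide-sensitive YFP; corrector assay measuring rescue of mutant channel to the surface after 24 h compound exposure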
Wnt act: activators of Wnt/beta-catenin signaling. activation, % at 9.35 µM. Wnt/beta-catenin reporter cell assay, activator, plate reader. hit rate 1.2% among 300,000; in the data active = activation above about 30%, passing the limit was not always enough; inconclusive = no clear call, values can overlap the other calls;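 also: 0% = neutral control wells and 100% = positive control wells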
GSIS activator: GLuc luminescence reporter in INS-1E cells, primary screen for activators of glucose-dependent secretion of insulin | activation, % at 16.6 µM | AID 743287 | INS-1E GLuc reporter insulin secretion, 2-3 h | hit rate 0.61% among 370,000;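 active = lowest replicate activation of at least 40%, so every replicate reaches that level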;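 also: 0% = median of neutral control wells and 100% = median of IBMX positive control wells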
MITF TRPM1 HTS: increases MITF-driven TRPM1 promoter luciferase signal | SK-MEL-5 TRPM1-promoter luciferase, 24 h; % of positive control, neutral wells = 0 | activation, % at 12.5 µM | hit rate 0.75% among 300,000;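 active = mean activation of at least 80% with every replicate also reaching 80%; inconclusive = mean reaches 80% but some replicate falls short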;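 also: 0% = neutral control wells and 100% = parthenolide positive control wells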
Numbers without * were called inactive; ? = inconclusive; . = no result given; ! = not active in a repeat; [ ] = dose if it differs, or a comment.

SMILES	HIV Env fusion	F508del corr	Wnt act	GSIS activator	MITF TRPM1 HTS
C[C@@H]1CN([C@@H](C)CO)C(=O)c2cc(-c3cccc(C#N)c3)cnc2O[C@@H]1CN(C)Cc1ccncc1	-6.1[16.7 µM]	1.5	.	6.6	.
COc1cccc(NC(=O)N(C)C[C@H]2OCc3ccccc3-c3ccccc3C(=O)N([C@@H](C)CO)C[C@H]2C)c1	-21.3[16.7 µM]	0.7	.	9.5	.
C[C@@H]1CCCCO[C@@H](CN(C)C(=O)CCC(F)(F)F)[C@H](C)CN([C@@H](C)CO)C(=O)c2cc(NC(=O)c3ccccc3)ccc2O1	-18.2[16.7 µM]	-0.2	.	-18.4	.
COc1ccc(S(=O)(=O)N(C)c2ccc(C(=O)NCC3CCCO3)cc2)cc1OC (stereo unspecified)	18.5	-3.3	-1.7	47.9*	6.4
CCCCCCSc1cccc(-c2nc3ccc(Cl)cn3c2NCc2ccccc2)c1	72.3*!	-2.6	-5.1	-20.0	10.8
CCOc1ccc(CCNC(=O)COC(=O)/C=C/c2ccco2)cc1OCC	-29.2	0.3	2.1	44.3*	-2.4
O=C(CCc1ccccc1)Nc1ccccc1	-5.5	-2.3	17.1	5.2	46.6
COc1ccc(S(=O)(=O)N(C)C[C@H]2Oc3cc(C4=CCCC4)ccc3S(=O)(=O)N([C@@H](C)CO)C[C@H]2C)cc1	68.9*[16.7 µM]	1.1	.	-29.4	.
CCCCC(=O)Nc1cccc(-c2nnc(-c3ccccc3)o2)c1	-63.9	.	.	-8.4	12.6
C[C@@H]1CN([C@H](C)CO)C(=O)c2cc(N(C)C)ccc2O[C@@H](C)CCCCO[C@@H]1CN(C)C(=O)c1ccncc1	-3.0[16.7 µM]	-0.6	.	7.1	.
CO[C@H](C(=O)N(C)C[C@H]1OCc2ccccc2-c2c(n(C)c3ccccc23)C(=O)N([C@H](C)CO)C[C@H]1C)c1ccccc1	-98.8[16.7 µM]	4.0	.	-5.8	.
O=C(Nc1ccc(C(F)(F)F)cc1)N1C[C@@H]2N[C@H](C1)C2c1ccc(-c2cccc(F)c2)cc1 (stereo partly specified)	.	-1.9	.	113.5*	.
N#Cc1cc2cc3c(cc2nc1Cl)OCCO3	-84.9	-3.0	5.7	.	.
COc1ccc(NC(=O)c2ccccc2NC(=O)C2CCCCC2C(=O)O)cc1 (stereo unspecified)	-19.6	-0.7	37.7*	-6.2	.
C[C@@H](NC(=O)C[C@@H]1CC[C@@H]2[C@H](COC[C@H](O)CN2C)O1)c1ccccc1	6.4[16.7 µM]	-1.2	.	5.3	.
CCOc1ccccc1C(=O)Nc1cccc(-c2ccc(N3CCOCC3)nn2)c1	-43.9	2.7	?	3.2	110.8*
C[C@@H]1CCCCO[C@@H](CN(C)Cc2ccccc2)[C@@H](C)CN([C@H](C)CO)C(=O)c2cc(NS(=O)(=O)c3cn(C)cn3)ccc2O1	23.7[16.7 µM]	-1.2	.	8.4	.
CCN1[C@@H]2Cn3c(ccc(/C=C/c4ccccc4)c3=O)[C@H]1[C@@H](C(=O)NC1Cc3ccccc3C1)[C@@H]2CO	.	0.2	.	-6.8	.
O=C1[C@H](Cc2ccccc2)NCCCC[C@@H](c2ccco2)N1Cc1ccccc1	58.0*	0.9	0.9	-2.1	5.6
N/C(=N\OC(=O)CC1CCCCC1)c1cccc(Br)c1	6.9	-2.0	9.0	2.8	6.2
COCC#Cc1ccc2c(c1)O[C@H](CN(C)C(=O)CN(C)C)[C@H](C)CN([C@@H](C)CO)S2(=O)=O	4.7[16.7 µM]	-1.4	.	5.6	.
COc1ccc(C2c3c(-c4ccccc4O)n[nH]c3C(=O)N2CCc2ccc(OC)c(OC)c2)cc1 (stereo unspecified)	91.4*	.	.	-10.1	.
CCOc1ccc(C(=O)NCC(=O)N2CCN(Cc3ccccc3)CC2)cc1	.	10.0*	1.0	-12.0	-9.5
Cc1ccc(C(=O)N=c2sccn2C)cc1S(=O)(=O)N1CCOCC1	.	0.1	8.9	9.4	99.4*
CC(C)CCn1c(N2CCCC2)nc2c1c(=O)[nH]c(=O)n2C	-9.0	1.4	-1.4	45.6*	.
SMILES	HIV Env fusion	F508del corr	Wnt act	GSIS activator	MITF TRPM1 HTS
CC=Cc1ccc2n(c1=O)C[C@@H]1[C@@H](CO)[C@H](C(=O)NCc3ccccn3)[C@H]2N1CCC (mixture of isomers)	.	3.7	.	7.9	.
C=C1CCN([C@@H](Cc2ccccc2)C(=O)NCCC(C)C)S(=O)(=O)c2ccccc21	83.7*	0.0	-1.0	-31.4	4.9
CCC(=O)N1[C@H](CO)[C@H]2c3ccccc3N(C(=O)Nc3ccccc3Cl)C[C@H]21	.	0.6	.	4.2	.
O=S(=O)(c1ccc(Cl)nc1)N1CCc2ccccc21	-49.3	2.3	17.5	54.0*	7.9
COc1cccc(C(=O)Nc2nnc(-c3ccccc3)s2)c1	-29.3	6.2	35.5*	14.4	?
Cc1noc(C)c1C(=O)OCC(=O)c1cc(C)n(Cc2ccccc2Cl)c1C	21.0	.	40.6*	.	54.9
COc1cccc(CN(C)C[C@H]2OCc3ccccc3-c3c(n(C)c4ccccc34)C(=O)N([C@H](C)CO)C[C@H]2C)c1	.	2.3	.	-24.6	.
COc1cccc(NC(=O)C[C@H]2CC[C@@H]3[C@H](COc4ccc(NC(=O)C5CCCC5)cc4C(=O)N3C)O2)c1	.	.	.	-5.0	.
CCOC(=O)c1ccccc1NC(=O)Cn1c(=O)n(Cc2ccccc2)c(=O)c2c(C)c(C)sc21	58.4*	.	-4.2	-31.0	2.7
CN(C)C(CNC(=O)c1cc2ccccc2oc1=O)c1ccccc1 (stereo unspecified)	-51.9	-0.7	29.4	5.6	98.9*
C[C@@H]1CN([C@H](C)CO)C(=O)c2cccc(NC(=O)NC3CCCCC3)c2O[C@@H]1CN(C)C(=O)Nc1cccc2ccccc12	-3.4[16.7 µM]	4.2	.	-27.2	.
O=[N+]([O-])c1ccc(Cc2nnc(-c3ccccc3Cl)o2)cc1	-24.6	0.6	4.3	.	102.8*
CO[C@H]1CN(C)C(=O)c2cc(NC(C)=O)ccc2OC[C@H](C)N(Cc2cc(F)ccc2F)C[C@H]1C	-3.4[16.7 µM]	1.0	.	-14.4	.
O=C(CSc1ccccc1)Nc1ccc2c(c1)OCO2	-27.9	1.1	23.5	1.0	89.2*
CCN(Cc1ccccc1)C(c1ccccn1)c1nnnn1C(C)(C)CC (stereo unspecified)	.	.	.	.	-7.9
CCCCCc1c(-c2ccc(F)cc2F)ncn1CCc1ccccc1OC	25.4	1.9	-5.7	104.2*	.
Cc1ccc(-c2[nH]ncc2/C=N/n2c(COc3ccccc3C)nc3ccccc3c2=O)cc1	0.9	.	25.4	197.1*	11.9
Cc1cc(C)c(C)c(S(=O)(=O)N2CCC(C(=O)Nc3ccc(S(=O)(=O)N4CCOCC4)cc3)CC2)c1C	56.6*	1.7	-2.7	-7.6	-16.5
Cc1ncoc1C(=O)NC1CCCc2c1cnn2-c1ccc(C(C)(C)C)cc1 (stereo unspecified)	56.4*	-4.3	-6.1	-16.0	-14.3
c1ccc(-c2nn3c(-c4ccccc4)nnc3s2)cc1	-169.0	.	.	.	.
O=C(Nc1ccccc1)N1CC=C(c2ccc(F)cc2)CC1	.	.	.	-13.6	102.9*
C[C@H](CO)N1C[C@H](C)[C@@H](CN(C)S(=O)(=O)Cc2ccccc2)OCc2ccccc2-c2c(n(C)c3ccccc23)C1=O	.	.	.	-17.7	.
O=C(Nc1cccnc1)c1cccc(S(=O)(=O)N2CCc3ccccc32)c1	18.7	-1.7	-1.3	-24.0	-14.5
CC(C)NC(=O)N(C)C[C@@H]1OCCCC[C@H](C)Oc2ccc(NC(=O)Nc3cccc4ccccc34)cc2C(=O)N([C@H](C)CO)C[C@@H]1C	.	-4.9	.	9.0	.

Source: PubChem
